# Measurements as given in the supplement of paper PMC6411743.
# ± gives the standard deviation of the averaged measurements. Targets with the largest changes are over-represented here; the source holds about 5,400 in all.
# Compound: Nc1nc2c(ncn2[C@@H]2O[C@H](COP(=O)(O)OP(=O)(O)OP(=O)(O)O)[C@@H](O)[C@H]2O)c(=O)[nH]1 [guanosine triphosphate]
# Test: NP40-soluble protein abundance relative to vehicle (solubility fold change) (ratio); higher = more soluble protein in presence of GTP
# Procedure, shortened: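 Values are fold changes against the detergent-processed vehicle, based on vsn-normalised intensities. Jurkat crude lysate was treated at eight concentrations from 0.1 to 10 mM (10 min at room temperature, then 3 min at 37 °C), solubilised with 0.8% NP40 and benzonase, ultracentrifuged and analysed by TMT-labelled LC-MS/MS over three independent experiments.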
# UniProt Q9UL25, sequence (Q9UL25 whole entry): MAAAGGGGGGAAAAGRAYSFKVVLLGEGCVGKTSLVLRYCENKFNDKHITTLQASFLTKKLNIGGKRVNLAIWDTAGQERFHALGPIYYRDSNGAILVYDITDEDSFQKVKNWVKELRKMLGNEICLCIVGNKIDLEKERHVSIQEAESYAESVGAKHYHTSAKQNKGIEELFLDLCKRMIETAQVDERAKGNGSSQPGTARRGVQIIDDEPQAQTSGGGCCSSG
# UniProt Q9BW83, sequence (Q9BW83 whole entry): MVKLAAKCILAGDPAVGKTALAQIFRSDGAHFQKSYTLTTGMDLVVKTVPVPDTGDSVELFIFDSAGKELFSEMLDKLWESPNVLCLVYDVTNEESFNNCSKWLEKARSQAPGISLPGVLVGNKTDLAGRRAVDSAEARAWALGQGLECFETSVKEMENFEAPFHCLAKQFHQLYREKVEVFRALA
# UniProt Q9HCD5, sequence (Q9HCD5 whole entry): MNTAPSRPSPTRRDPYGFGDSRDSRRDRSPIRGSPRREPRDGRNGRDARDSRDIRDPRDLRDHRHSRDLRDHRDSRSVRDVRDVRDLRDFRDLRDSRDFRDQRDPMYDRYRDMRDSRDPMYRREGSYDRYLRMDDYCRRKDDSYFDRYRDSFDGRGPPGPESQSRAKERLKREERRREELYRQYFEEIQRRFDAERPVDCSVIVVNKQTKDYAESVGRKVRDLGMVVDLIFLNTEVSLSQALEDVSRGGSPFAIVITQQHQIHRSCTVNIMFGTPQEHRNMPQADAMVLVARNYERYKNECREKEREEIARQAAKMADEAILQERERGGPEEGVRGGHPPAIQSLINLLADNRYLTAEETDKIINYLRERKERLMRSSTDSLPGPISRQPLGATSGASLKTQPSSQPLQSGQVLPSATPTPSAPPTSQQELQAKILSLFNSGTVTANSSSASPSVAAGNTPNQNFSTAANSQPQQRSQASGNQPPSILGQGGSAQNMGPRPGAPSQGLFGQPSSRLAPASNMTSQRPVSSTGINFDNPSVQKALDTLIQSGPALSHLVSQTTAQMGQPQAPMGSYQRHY
# UniProt Q9UKV8, sequence (Q9UKV8 whole entry): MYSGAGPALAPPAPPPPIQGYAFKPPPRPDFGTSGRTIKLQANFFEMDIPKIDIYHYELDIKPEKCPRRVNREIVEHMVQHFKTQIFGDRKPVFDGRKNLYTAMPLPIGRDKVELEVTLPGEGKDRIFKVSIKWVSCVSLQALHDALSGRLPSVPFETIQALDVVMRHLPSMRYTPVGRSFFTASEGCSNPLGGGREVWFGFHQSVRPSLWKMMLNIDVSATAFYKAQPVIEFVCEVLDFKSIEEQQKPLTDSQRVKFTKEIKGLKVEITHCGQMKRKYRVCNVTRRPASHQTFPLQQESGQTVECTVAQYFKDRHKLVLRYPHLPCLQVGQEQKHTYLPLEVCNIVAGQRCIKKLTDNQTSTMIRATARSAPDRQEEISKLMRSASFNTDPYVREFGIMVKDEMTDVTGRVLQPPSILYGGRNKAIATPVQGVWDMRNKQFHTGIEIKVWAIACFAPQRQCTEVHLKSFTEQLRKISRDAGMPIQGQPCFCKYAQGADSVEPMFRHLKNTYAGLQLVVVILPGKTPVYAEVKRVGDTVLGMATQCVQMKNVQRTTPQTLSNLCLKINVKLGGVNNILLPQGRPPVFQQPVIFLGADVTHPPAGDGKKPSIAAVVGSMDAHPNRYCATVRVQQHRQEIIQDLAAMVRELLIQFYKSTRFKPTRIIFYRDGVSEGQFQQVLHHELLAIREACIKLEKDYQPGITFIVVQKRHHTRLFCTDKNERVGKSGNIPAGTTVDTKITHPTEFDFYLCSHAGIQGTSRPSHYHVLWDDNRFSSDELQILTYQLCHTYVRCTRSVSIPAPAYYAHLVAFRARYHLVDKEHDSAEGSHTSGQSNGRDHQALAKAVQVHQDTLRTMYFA
# UniProt Q9BZM5, sequence (Q9BZM5 whole entry): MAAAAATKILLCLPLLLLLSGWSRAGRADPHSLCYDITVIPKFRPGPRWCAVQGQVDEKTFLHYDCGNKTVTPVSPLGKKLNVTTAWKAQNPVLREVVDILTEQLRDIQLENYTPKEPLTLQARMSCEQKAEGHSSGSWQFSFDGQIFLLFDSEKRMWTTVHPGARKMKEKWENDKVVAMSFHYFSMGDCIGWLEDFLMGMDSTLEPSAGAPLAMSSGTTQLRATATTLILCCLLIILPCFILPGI
# UniProt Q9HC52, sequence (Q9HC52 whole entry): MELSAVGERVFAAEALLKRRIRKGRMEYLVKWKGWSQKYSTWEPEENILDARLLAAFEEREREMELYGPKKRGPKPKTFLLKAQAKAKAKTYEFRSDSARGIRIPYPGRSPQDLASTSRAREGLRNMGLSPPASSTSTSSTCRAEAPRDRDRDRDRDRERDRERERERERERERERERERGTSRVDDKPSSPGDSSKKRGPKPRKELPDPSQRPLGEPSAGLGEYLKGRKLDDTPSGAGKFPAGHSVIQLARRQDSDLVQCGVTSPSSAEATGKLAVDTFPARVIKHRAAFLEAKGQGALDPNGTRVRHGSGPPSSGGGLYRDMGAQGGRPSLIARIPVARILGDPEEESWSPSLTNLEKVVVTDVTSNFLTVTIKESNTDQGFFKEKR
# UniProt Q9Y512, sequence (Q9Y512 whole entry): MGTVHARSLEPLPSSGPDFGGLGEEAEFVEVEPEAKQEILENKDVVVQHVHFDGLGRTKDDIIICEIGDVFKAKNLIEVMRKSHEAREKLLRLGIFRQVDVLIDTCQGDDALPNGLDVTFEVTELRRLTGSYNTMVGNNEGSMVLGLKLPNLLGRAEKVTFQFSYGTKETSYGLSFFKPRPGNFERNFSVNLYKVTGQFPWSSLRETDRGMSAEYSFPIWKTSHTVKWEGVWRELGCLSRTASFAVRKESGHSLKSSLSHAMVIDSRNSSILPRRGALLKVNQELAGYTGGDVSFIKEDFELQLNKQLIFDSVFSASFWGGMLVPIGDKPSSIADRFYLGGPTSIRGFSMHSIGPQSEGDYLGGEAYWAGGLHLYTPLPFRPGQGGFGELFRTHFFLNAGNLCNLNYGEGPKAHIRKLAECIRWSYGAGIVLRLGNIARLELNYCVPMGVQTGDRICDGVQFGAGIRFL
# UniProt Q9H4I2, sequence (Q9H4I2 whole entry): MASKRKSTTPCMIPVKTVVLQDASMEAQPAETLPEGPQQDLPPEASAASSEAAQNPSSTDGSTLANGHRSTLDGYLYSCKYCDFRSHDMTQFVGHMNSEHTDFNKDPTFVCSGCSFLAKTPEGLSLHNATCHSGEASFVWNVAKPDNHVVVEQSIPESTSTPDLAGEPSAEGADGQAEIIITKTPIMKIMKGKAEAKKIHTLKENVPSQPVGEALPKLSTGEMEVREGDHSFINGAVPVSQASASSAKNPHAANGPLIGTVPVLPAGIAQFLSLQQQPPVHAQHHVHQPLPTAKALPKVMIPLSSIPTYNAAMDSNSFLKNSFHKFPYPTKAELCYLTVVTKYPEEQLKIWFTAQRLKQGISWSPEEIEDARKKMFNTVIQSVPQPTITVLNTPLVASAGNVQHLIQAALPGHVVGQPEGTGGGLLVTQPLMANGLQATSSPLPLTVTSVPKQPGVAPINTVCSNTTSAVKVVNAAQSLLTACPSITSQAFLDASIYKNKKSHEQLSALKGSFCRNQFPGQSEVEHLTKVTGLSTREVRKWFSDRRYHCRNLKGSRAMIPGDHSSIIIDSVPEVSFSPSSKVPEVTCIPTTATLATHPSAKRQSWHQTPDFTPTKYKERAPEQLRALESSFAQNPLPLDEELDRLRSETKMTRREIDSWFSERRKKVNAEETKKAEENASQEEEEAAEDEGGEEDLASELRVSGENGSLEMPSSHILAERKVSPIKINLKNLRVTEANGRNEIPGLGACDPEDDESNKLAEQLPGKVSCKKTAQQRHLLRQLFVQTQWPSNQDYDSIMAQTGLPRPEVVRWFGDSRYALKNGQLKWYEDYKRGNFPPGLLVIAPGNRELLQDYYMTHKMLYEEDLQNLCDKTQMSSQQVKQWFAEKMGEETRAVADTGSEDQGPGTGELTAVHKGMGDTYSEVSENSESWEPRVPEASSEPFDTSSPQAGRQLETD
# UniProt Q9H3N1, sequence (Q9H3N1 whole entry): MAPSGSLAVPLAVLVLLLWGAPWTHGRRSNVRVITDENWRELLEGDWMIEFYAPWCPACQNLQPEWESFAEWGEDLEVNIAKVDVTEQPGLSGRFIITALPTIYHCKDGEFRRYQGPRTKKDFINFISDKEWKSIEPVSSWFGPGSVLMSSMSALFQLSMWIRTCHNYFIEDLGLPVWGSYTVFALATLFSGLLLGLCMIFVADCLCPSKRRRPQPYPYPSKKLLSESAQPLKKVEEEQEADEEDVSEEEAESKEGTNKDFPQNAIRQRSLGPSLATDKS
# UniProt Q96HS1, sequence (Q96HS1 whole entry): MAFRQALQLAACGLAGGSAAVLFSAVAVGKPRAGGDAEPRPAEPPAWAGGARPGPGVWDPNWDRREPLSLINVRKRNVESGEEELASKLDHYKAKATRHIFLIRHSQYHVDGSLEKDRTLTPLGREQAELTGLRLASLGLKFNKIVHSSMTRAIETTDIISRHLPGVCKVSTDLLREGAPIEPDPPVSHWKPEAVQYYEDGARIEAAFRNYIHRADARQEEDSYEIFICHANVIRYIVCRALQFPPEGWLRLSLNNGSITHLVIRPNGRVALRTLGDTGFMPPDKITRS
# UniProt Q9HA64, sequence (Q9HA64 whole entry): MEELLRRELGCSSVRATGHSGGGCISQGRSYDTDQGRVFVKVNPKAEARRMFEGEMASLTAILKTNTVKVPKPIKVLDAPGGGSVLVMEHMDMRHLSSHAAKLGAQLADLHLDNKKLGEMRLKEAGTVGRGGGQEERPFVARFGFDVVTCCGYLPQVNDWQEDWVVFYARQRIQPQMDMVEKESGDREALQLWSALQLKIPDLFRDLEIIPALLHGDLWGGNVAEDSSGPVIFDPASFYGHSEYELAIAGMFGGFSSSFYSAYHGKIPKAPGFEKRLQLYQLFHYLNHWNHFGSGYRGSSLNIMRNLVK
# UniProt Q9BT73, sequence (Q9BT73 whole entry): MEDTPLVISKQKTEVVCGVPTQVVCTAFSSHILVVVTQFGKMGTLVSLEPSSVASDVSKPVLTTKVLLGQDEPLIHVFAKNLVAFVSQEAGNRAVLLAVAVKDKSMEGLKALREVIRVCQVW
Target,NP40-soluble protein abundance (concentration: 0.1mM),NP40-soluble protein abundance (concentration: 0.5mM),NP40-soluble protein abundance (concentration: 1mM),NP40-soluble protein abundance (concentration: 2mM),NP40-soluble protein abundance (concentration: 4mM),NP40-soluble protein abundance (concentration: 6mM),NP40-soluble protein abundance (concentration: 8mM),NP40-soluble protein abundance (concentration: 10mM)
UniProt Q9BW83|Q9BW83-2,0.972 ± 0.019,1.05 ± 0.059,0.971 ± 0.02,0.958 ± 0.013,0.911 ± 0.036,0.95 ± 0.018,0.916 ± 0.016,0.944 ± 0.0068
NAT10 (UniProt Q9H0A0),1.07 ± 0.065,1.04 ± 0.061,1.02 ± 0.063,1.07 ± 0.065,1.2 ± 0.079,1.31 ± 0.085,1.37 ± 0.077,1.59 ± 0.11
PUS7 (UniProt Q96PZ0),0.992 ± 0.013,0.992 ± 0.016,0.944 ± 0.046,0.944 ± 0.029,0.907 ± 0.053,0.917 ± 0.022,0.889 ± 0.038,0.892 ± 0.059
CBX8 (UniProt Q9HC52),1.01 ± 0.04,1.04 ± 0.048,1.13 ± 0.013,1.24 ± 0.14,1.42 ± 0.15,1.61 ± 0.15,1.74 ± 0.17,1.86 ± 0.23
UniProt Q96T23|Q96T23-2,1.02 ± 0.028,1.09 ± 0.081,1.25 ± 0.014,1.45 ± 0.1,1.72 ± 0.22,2.07 ± 0.29,2.49 ± 0.49,2.71 ± 0.62
FN3KRP (UniProt Q9HA64),0.9717 ± 0.0097,0.991 ± 0.014,0.927 ± 0.032,0.913 ± 0.061,0.905 ± 0.042,0.884 ± 0.031,0.89 ± 0.047,0.868 ± 0.051
UniProt Q96BY9|H0YAZ1,1.08 ± 0.15,1.08 ± 0.064,1.09 ± 0.15,1.1 ± 0.094,1.03 ± 0.11,1.01 ± 0.1,1.05 ± 0.19,1.07 ± 0.22
LUC7L2 (UniProt Q9Y383),1.09 ± 0.11,1.4 ± 0.08,1.58 ± 0.098,1.54 ± 0.18,1.56 ± 0.12,1.66 ± 0.12,1.74 ± 0.15,1.7 ± 0.16
UniProt Q9UJX5|Q9UJX5-3|Q9UJX5-2,1.2 ± 0.19,1.24 ± 0.3,1.15 ± 0.19,1.27 ± 0.23,1.25 ± 0.27,1.23 ± 0.32,1.2 ± 0.23,1.13 ± 0.17
NCOA5 (UniProt Q9HCD5),1.03 ± 0.053,1 ± 0.028,1.084 ± 0.0085,1.22 ± 0.043,1.58 ± 0.053,1.81 ± 0.059,2.15 ± 0.18,2.4 ± 0.19
OCIAD1 (UniProt Q9NX40),0.922 ± 0.025,0.9 ± 0.044,1.01 ± 0.016,0.982 ± 0.058,0.971 ± 0.072,0.956 ± 0.053,0.956 ± 0.034,0.974 ± 0.037
UniProt Q9H0F7|Q9H0F7-2|A0A0J9YXT0,1.02 ± 0.063,1.03 ± 0.1,0.914 ± 0.011,0.986 ± 0.12,0.932 ± 0.065,0.904 ± 0.032,0.864 ± 0.061,0.882 ± 0.065
ULBP2 (UniProt Q9BZM5),0.893 ± 0.085,0.86 ± 0.1,0.918 ± 0.073,0.884 ± 0.1,0.907 ± 0.098,0.89 ± 0.043,0.916 ± 0.1,0.925 ± 0.088
UniProt Q9UKV8,1.08 ± 0.065,1.14 ± 0.053,1.06 ± 0.045,1.11 ± 0.053,1.1 ± 0.026,1.07 ± 0.078,1.07 ± 0.057,1.05 ± 0.061
ZHX3 (UniProt Q9H4I2),0.975 ± 0.062,0.94 ± 0.043,0.994 ± 0.1,1.01 ± 0.099,0.967 ± 0.039,1.01 ± 0.079,1.05 ± 0.07,1.05 ± 0.11
RAB21 (UniProt Q9UL25),0.998 ± 0.058,0.967 ± 0.036,0.87 ± 0.016,0.862 ± 0.011,0.837 ± 0.029,0.84 ± 0.039,0.812 ± 0.048,0.813 ± 0.093
NUDC (UniProt Q9Y266),0.924 ± 0.044,0.938 ± 0.06,0.931 ± 0.058,0.88 ± 0.077,0.852 ± 0.063,0.893 ± 0.076,0.885 ± 0.056,0.872 ± 0.069
X5CMH5 (UniProt Q03519),1.09 ± 0.036,1.08 ± 0.054,0.978 ± 0.028,1.01 ± 0.085,0.976 ± 0.063,0.951 ± 0.051,0.934 ± 0.015,0.918 ± 0.065
DDX23 (UniProt Q9BUQ8),1.04 ± 0.036,1.09 ± 0.067,1.19 ± 0.12,1.27 ± 0.075,1.55 ± 0.18,1.62 ± 0.19,1.89 ± 0.28,1.93 ± 0.23
UniProt Q9H3N1,0.957 ± 0.055,0.947 ± 0.043,0.935 ± 0.04,0.871 ± 0.062,0.858 ± 0.071,0.878 ± 0.091,0.885 ± 0.053,0.859 ± 0.065
LEMD3 (UniProt Q9Y2U8),0.989 ± 0.049,1 ± 0.038,1.01 ± 0.037,1.01 ± 0.048,0.999 ± 0.036,0.985 ± 0.033,1.01 ± 0.049,0.985 ± 0.027
SAMM50 (UniProt Q9Y512),1.13 ± 0.15,1.18 ± 0.19,0.999 ± 0.1,1.13 ± 0.29,1.11 ± 0.19,1.1 ± 0.22,0.985 ± 0.098,0.949 ± 0.17
UniProt Q96MT7-2,1.09 ± 0.063,0.959 ± 0.033,1 ± 0.093,0.863 ± 0.12,0.869 ± 0.04,0.915 ± 0.14,0.834 ± 0.052,0.786 ± 0.082
UniProt Q9UMX0|Q9UMX0-2,0.999 ± 0.07,0.998 ± 0.015,1.09 ± 0.11,1.02 ± 0.032,1.012 ± 0.0015,0.994 ± 0.039,1.02 ± 0.053,1.01 ± 0.039
PSMG3 (UniProt Q9BT73),1.03 ± 0.027,1.09 ± 0.083,1.09 ± 0.058,1.07 ± 0.042,1.08 ± 0.054,0.999 ± 0.087,1.14 ± 0.087,1.04 ± 0.042
ILKAP (UniProt Q9H0C8),0.959 ± 0.034,0.95 ± 0.023,0.905 ± 0.049,0.904 ± 0.058,0.88 ± 0.058,0.897 ± 0.048,0.87 ± 0.049,0.869 ± 0.065
PGAM5 (UniProt Q96HS1),1.03 ± 0.034,1.09 ± 0.073,1.18 ± 0.14,1.4 ± 0.26,1.67 ± 0.38,1.79 ± 0.45,1.86 ± 0.4,1.95 ± 0.47
UniProt Q9UG63|Q9UG63-2,1.1 ± 0.076,1.11 ± 0.014,1.07 ± 0.072,1.35 ± 0.072,1.83 ± 0.061,2.15 ± 0.12,2.39 ± 0.11,2.744 ± 0.018
UniProt Q9UJX6|Q9UJX6-2,1.3 ± 0.28,1.33 ± 0.37,1.18 ± 0.28,1.26 ± 0.47,1.3 ± 0.37,1.25 ± 0.46,1.12 ± 0.31,1.22 ± 0.48
